Source: PubChem
GLP-1R agonist – GLP-1 receptor (human) agonism; Potency, µM (series often up to 45.6 µM), for the others: top-dose activation, actives largely listed as activators; P43220; HEK293 GLP-1R CRE-luciferase, luminescence, 4-6 h; cells express a hypersensitive GLP-1R form; hit rate 0.007% among 380,000; note: potency is the fitted concentration of half-maximal effect; % of control where 0% means no effect
PTHR1 agonist – PTHR1 (human) receptor agonism; HEK293 GP2 PTHR1 cells, GloSensor cAMP luminescence, 1 h; Potency, µM (highest dose often 115 µM), for inactives: top-dose activation, hits mostly activators; hit rate 0.075% among 410,000; note: potency is the fitted concentration of half-maximal effect; nearly all actives have a fitted effect of over 55% in size
Target sequence (Q03431 whole entry, looked up): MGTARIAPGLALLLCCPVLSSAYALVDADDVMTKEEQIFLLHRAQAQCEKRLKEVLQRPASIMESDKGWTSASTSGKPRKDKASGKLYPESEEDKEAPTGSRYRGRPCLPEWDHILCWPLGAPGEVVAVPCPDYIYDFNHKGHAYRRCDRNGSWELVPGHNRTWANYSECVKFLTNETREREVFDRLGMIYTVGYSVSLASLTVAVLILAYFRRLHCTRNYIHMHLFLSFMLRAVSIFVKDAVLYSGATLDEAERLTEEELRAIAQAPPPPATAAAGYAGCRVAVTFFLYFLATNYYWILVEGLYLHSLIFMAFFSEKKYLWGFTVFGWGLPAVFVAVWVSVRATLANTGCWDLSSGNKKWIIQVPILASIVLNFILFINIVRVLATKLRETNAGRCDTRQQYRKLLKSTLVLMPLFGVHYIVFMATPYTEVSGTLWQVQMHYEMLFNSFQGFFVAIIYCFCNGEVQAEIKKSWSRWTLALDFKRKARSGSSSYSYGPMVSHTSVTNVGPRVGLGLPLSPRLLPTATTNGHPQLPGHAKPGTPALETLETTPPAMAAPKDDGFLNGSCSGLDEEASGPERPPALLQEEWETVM
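HEK-293-derived GP2 cells expressing PTHR1 and a GloSensor cAMP reporter, 3,000/well, plated overnight, given luciferin plus IBMX (each 0.5 mM as added) for 1 h at 37 °C, then compound for 1 h at 37 °C. Luminescence was read after 15 min at room temperature.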
LDHA block – blocks human lactate dehydrogenase A | purified LDHA, NADH/diaphorase-resazurin fluorescence; hits give low values | AID 1347041 | activity change, % (values are at about 110 or 230 µM) | hit rate 0.15% among 480,000 | P00338; in the data active = activity change below about -30%; inconclusive = mostly about -25% to -30%;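 note: plate controls were DMSO wells for no effect and wells without enzyme for full effect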
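LDH5 2 nM; NADH 0.06 mM, pyruvate 0.2 mM; 200 mM Tris pH 7.4, EDTA, Tween-20; 5 min RT. Detection: diaphorase 0.133 mg/mL + resazurin 37 µM, fluorescence ex540/em590 at 0 and 20 min; normalized to enzyme-free and DMSO wells.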
IDH1 R132H inh – blocks human mutant IDH1 R132H enzyme | IDH1-R132H enzyme, NADPH consumption, diaphorase/resazurin fluorescence | hit rate 0.093% among 390,000 | AID 602179 | Potency, µM (series often up to 76.6 µM), inactives show at the highest dose activity change, negative = inhibition, actives largely listed as inhibitors; note: potency is the fitted concentration of half-maximal effect; % is set by controls: 0 for no effect and ±100 for the full control effect; nearly all actives have a fitted effect of over 65% in size
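IDH1-R132H (0.5 ug/mL dispensed) in pH 7.5 Tris buffer was preincubated 30 min with compound, then given a substrate mix of 0.016 mM NADPH and 2 mM alpha-KG for 80 min at room temperature; remaining NADPH was read by diaphorase/resazurin fluorescence.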
GLP-1R inv ag – GLP-1 receptor (human) inverse agonism; P43220; Potency, µM (highest dose often 38.3 µM), without a hit: top-dose activity change, negative = inhibition, hits mostly inhibitors; hit rate 1.6% among 410,000; HEK293 GLP-1R CRE-luciferase, luminescence, 24 h; GLP-1R form is constitutively active; note: potency is the fitted concentration of half-maximal effect; % is set by controls: 0 for no effect and ±100 for the full control effect; nearly all actives have a fitted effect of over 55% in size
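Readout was luciferase luminescence, measured 12 min after detection reagent at room temperature. Beforehand, GLP-1R reporter HEK293 cells had sat 12 h, then received compounds for 24 hr at 37 deg C.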
HEK293 tox – cytotoxicity counter-screen for GLP-1 receptor inverse agonists; HEK293 cAMP-luciferase reporter cells, luminescence, 24 h; Potency, µM (highest dose often 38.3 µM), inactives show top-dose activity change, negative = inhibition, actives largely listed as inhibitors; hit rate 0.13% among 410,000; AID 624418;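 note: loss of luciferase light is scored as toxicity; potency is the fitted concentration of half-maximal effect; % is set by controls: 0 for no effect and ±100 for the full control effect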
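Step one: seed cells (200 cells/uL, DMEM with 10% Nu serum, 1% pen-strep). Step two: 12-hour incubation at 37 deg C. Step three: pin 23 nL compound, incubate 24 hr. Step four: add luciferase reagent, read luminescence 12 min later.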
The depositor's hits bear a star; i = inactive; ? = inconclusive; . = no result given; ! = not active in a repeat; [ ] = dose if it differs, or a comment. The list is not random: actives were taken first. Their share in the collection is about 1.7%. Unless noted, calls come from the whole dose curve; as a rule, active = well fitted curve in the direction sought with a large enough effect; inconclusive = small, poorly fitted or top-dose-only effect, or another doubt; inactive = no such curve, though single readings can be large; an effect the other way counts as inactive or inconclusive.

SMILES	GLP-1R agonist	PTHR1 agonist	LDHA block	IDH1 R132H inh	GLP-1R inv ag	HEK293 tox
CC1CCC/C=C/C(=O)c2c(O)cc(O)cc2CC(=O)O1 (stereo unspecified)	-10.3%	-96.3%	9.0	-13.2%	5.01µM*	?
N=c1c2c(ncn1Cc1ccco1)Oc1cc(O)ccc1C2c1ccccc1 (stereo unspecified)	6.8%	-20.5%	-4.9	5.0%	39.0%	2.1%
COC(=O)N/N=C/c1cn(CCOc2ccccc2)c2ccccc12	23.6%	i	-1.1	3.6%	?	5.4%
CC(C)Cc1cc(C(=O)Nc2ccc3c(c2)OCO3)no1	-1.6%	i	0.1	5.2%	3.98µM*	19.7%
Cc1ccc(N(CC(=O)N2CCC(C(N)=O)CC2)S(=O)(=O)c2ccccc2)cc1C	.	.	-7.5	.	.	.
O=C(NCC(O)c1ccccc1)c1ccc(CNS(=O)(=O)c2ccccc2)cc1 (stereo unspecified)	.	.	-1.4	.	.	.
CCOC(=O)c1c(-c2ccccc2)csc1NC(=O)C(C)NCCCN1CCOCC1 (stereo unspecified)	30.1%	-36.2%	-33.7*	-5.4%	?	-29.5%
O=C(Nc1ccccc1F)c1nc2ccccc2nc1N1CCCC1	.	.	-9.1	.	.	.
O=C(Nc1c(NC2CCCC2)c2ccccc2oc1=O)c1ccc(C(F)(F)F)cc1	.	.	12.2	.	.	.
COc1c2occc2c(OC(C)=O)c2c(=O)cc(C)oc12	9.8%	i	-3.9	3.1%	10µM*	-15.1%
Cc1ccc(C(=O)N(CCCN(C)C)c2nc3ccc(Cl)cc3s2)cc1C	17.0%	i	6.5	7.6%	6.31µM*	?
CC(C)Sc1nc2c(c(=O)[nH]c(=O)n2C)n1Cc1ccccc1	2.7%	i	-30.3*!	0.0%	49.2%	-3.8%
Cc1oc(-c2ccccc2)nc1C(=O)Nc1ccc(S(=O)(=O)N2CCCC2)cc1	.	.	3.2	.	.	.
O=C(Nc1ccn(Cc2ccccc2F)n1)c1ccc(COc2cccc(Br)c2)cc1	-11.2%	i	-6.1	-2.1%	3.16µM*	-1.7%
O=C(CCNS(=O)(=O)/C=C/c1ccccc1)Nc1ccc(Cl)cc1Cl	.	.	-0.1	.	.	.
Cc1ccc(C2=NC(C)(C)N=C2SCC(=O)Nc2ccc(Br)c(C)c2)cc1	.	.	-5.1	.	.	.
CC1CC(C)(C)CC2(C1)NC(=S)N(c1ccccc1)N2 (stereo unspecified)	0.3%	i	-2.6	-0.6%	3.55µM*	-18.0%
CCc1ccc2c(CN3CCN(Cc4ccccc4)CC3)cc(=O)oc2c1	22.1%	-11.2%	-3.4	2.5%	8.91µM*	16.7%
CC(C)(C)NC(=O)C(c1c[nH]c2ccccc12)N(C(=O)Cn1nnc(-c2ccc(Cl)cc2)n1)c1ccccc1F (stereo unspecified)	-21.5%	-5.4%	-3.2	1.3%	5.01µM*	-18.6%
CC1=C(c2ccc(C(C)C)cc2)S(=O)(=O)NC1=NCCCN1CCN(c2ccccc2F)CC1	.	i	-5.2	0.0%	?	0.6%
CN(C)CCOCCOc1ccc(Cl)cc1C(C)(C)C	-0.1%	?	-9.1	13.2%	5.62µM*	?
CCOC(=O)c1cnc2ccc(C)cc2c1Nc1ccc(OCc2ccccc2Cl)cc1	.	i	-2.9	-7.5%	11.2µM*	-0.2%
Cc1ccc(NS(=O)(=O)c2ccc(C)c(C(=O)N(C)C)c2)cc1	.	.	4.3	.	.	.
CCN(CC)S(=O)(=O)c1ccc(NC(=O)NCc2noc3ccc(C)cc23)cc1	.	-91.9%	8.0	0.0%	10µM*	-30.5%
O=C(Cn1cnc(S(=O)(=O)N2CCCC2)c1)Nc1ccc(-c2ccno2)cc1	.	.	-0.5	.	.	.
COc1ccc(Nc2ccc([N+](=O)[O-])c3cnccc23)cc1	.	.	-3.2	.	.	.
COc1ccc(C=O)cc1OS(=O)(=O)c1ccc(NC(C)=O)cc1	10.1%	i	-18.0	17.4%	17.7%	-15.0%
